For orientation: AC50 means the concentration at which the activity in the assay is half-maximal.

Inconclusive results are not listed. Calls of active or inactive are those of the source. Rule for the calls: active = hit-call score of the fitted dose curve at least 0.9, where 1 is the maximum; inconclusive = response in the unintended direction; inactive = score below 0.9.

This note sets out measurements from PubChem BioAssay (EPA / NIEHS).

In the experiment the target is Ratio of Nucleoli Translocation and Cytoplasm, AR (gene 367) (UniProt P10275). Put plainly: UPITT_HCI_U2OS_AR_TIF2_Nucleoli_Cytoplasm_Ratio_Agonist: University of Pittsburgh U2OS Androgen Receptor-Transcriptional Intermediary Factor 2 (AR-TIF2) Agonism High Content Imaging Assay for Ratio of Nucleoli Translocation and Cytoplasm (AID 2284000).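 Note: hits raise the red nucleolar to cytoplasm ratio above vehicle.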 From the text: UPITT_AR_TIF2_PPIB is a cell-based, high-content imaging assay that uses U2OS, a human osteosarcoma cell line, expressing a human androgen receptor fused to red fluorescent protein and the coactivator TIF2 fused to green fluorescent protein. UPITT_HCI_U2OS_AR_TIF2_Nucleoli_Cytoplasm_Ratio_Agonist is one of four assay components measured from the UPITT_AR_TIF2_PPIB assay. It is designed to make measurements of the ratio of red fluorescence localized in the nucleolar region of the cell nucleus to red fluorescence localized in the cytoplasm as detected with high-content fluorescent imaging.Data from the assay component UPITT_HCI_U2OS_AR_TIF2_Nucleoli_Cytoplasm_Ratio_Agonist was analyzed into 1 assay endpoint. This assay endpoint, UPITT_HCI_U2OS_AR_TIF2_Nucleoli_Cytoplasm_Ratio_Agonist, was analyzed in the positive analysis fitting direction relative to DMSO as the baseline of activity. Using a type of binding reporter, measures of receptor for gain-of-signal activity can be used to understand the binding at the pathway-level as it relates to the gene AR.
Ratio of Nucleoli Translocation and Cytoplasm, AR (gene 367), sequence (P10275 whole entry, looked up, the tested form may be a part): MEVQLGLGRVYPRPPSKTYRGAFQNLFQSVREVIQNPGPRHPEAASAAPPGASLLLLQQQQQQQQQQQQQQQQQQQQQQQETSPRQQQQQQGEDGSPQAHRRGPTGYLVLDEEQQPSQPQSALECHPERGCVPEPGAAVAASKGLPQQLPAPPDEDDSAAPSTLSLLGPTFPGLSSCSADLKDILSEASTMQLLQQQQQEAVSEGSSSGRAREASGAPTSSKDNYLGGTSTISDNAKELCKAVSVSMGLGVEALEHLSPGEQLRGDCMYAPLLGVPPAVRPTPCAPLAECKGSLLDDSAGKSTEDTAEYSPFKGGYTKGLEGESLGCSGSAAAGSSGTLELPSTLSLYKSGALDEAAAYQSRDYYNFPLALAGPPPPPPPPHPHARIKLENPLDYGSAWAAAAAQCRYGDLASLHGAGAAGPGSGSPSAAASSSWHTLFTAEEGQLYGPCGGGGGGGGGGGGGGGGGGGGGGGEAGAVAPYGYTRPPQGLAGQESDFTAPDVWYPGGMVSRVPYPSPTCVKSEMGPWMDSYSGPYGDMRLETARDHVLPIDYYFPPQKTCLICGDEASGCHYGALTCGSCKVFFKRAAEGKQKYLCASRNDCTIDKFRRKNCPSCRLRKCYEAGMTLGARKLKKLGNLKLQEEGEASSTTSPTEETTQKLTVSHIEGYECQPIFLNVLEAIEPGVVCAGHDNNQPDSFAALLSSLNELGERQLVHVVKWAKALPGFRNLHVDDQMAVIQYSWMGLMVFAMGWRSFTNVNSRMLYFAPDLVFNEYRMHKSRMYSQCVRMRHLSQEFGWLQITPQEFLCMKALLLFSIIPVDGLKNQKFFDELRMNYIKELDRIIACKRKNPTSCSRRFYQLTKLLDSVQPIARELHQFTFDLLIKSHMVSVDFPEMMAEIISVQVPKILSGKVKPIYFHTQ
Daughter plates containing 2 uL of 10 mM compounds in DMSO were prepared and replicated from the 384-well Library of Pharmacologically Active Compounds (LOPAC) master plates using the Bravo outfitted with a 384-well transfer head. Aluminum adhesive plate seals were applied with an Abgene Seal-IT 100 (Rochester, NY) plate sealer, and the plates were stored at -20 C in a Matrical MatriMinistore (Spokane, WA) automated compound storage and retrieval system. For screening, LOPAC daughter plates were withdrawn from -20C storage, thawed to ambient temperature, centrifuged 1-2 min at 50 g, and the plate seals were removed before the transfer of 98 uL of serum-free tissue culture medium (SFM) into wells using the BioTek Microflo liquid handler (BioTek, Winooski, VT) to generate a 200 uM intermediate stock concentration of library compounds (2.0% DMSO). The diluted compounds were mixed by repeated aspiration and dispensation using a 384-well P30 dispensing head on the Evolution P3 (EP3) liquid handling platform (PerkinElmer, Waltham, MA) and then 5 uL of diluted compounds was transferred to the wells of assay plates. In the LOPAC screen, compounds were individually tested at a final concentration of 20 uM (0.2% DMSO). After the diluted compounds had been transferred from the daughter plates to the primary HCS assay plates, aluminum adhesive plate seals were applied and the diluted daughter plates were stored frozen at -20C. To confirm active compounds identified in the primary screen, we withdrew the LOPAC daughter plates containing the 200 uM intermediate concentration of library compounds (2.0% DMSO) from -20C storage, thawed them to ambient temperature, centrifuged them for 1-2 min at 50 g, and removed the plate seals. A work list was generated to direct the Multiprobe Janus liquid handling platform (PerkinElmer) to cherry pick 75 uL from the wells of the diluted daughter plates that were flagged active in the primary screen and to reformat these into a 384-well plate hit confirmation daughter plate. Five microliters of primary HCS active compounds was then transferred into triplicate wells of assay plates using a 384-well P30 dispensing head on the Evolution P3 (EP3) liquid handling platform (PerkinElmer). […] Daughter plates containing 2 uL of the serially diluted compounds in DMSO were prepared and replicated from the 384-well serial dilution master plates using the Bravo outfitted with a 384-well transfer head. Aluminum adhesive plate seals were applied and plates were stored at -20C. For testing in the bioassays, daughter plates were withdrawn from -20C storage, thawed to ambient temperature, centrifuged for 1-2 min at 50 g, and the plate seals were removed before the transfer of 38 uL of SFM into wells using the BioTek Microflo liquid handler (BioTek) to generate an intermediate stock concentration of library compounds ranging from 1.95 to 500 uM (5.0% DMSO). […]
As to `CN(C[C@@H](CC[N+]12CCC(C3CCCCC3)(CC1)CC2)c1ccc(Cl)c(Cl)c1)C(=O)c1cc(C(F)(F)F)cc(C(F)(F)F)c1`, the AC50 is 50 µM (active).

With `CCN(Cc1cccnc1)C(=O)c1cccc(Cl)c1[C@]1(C)C(=O)N(Cc2ccc(OC)cc2OC)c2ccc(Cl)cc21`, the outcome was inactive.

Turning to `CN(C)c1ccc(C(=C2C=CC(=[N+](C)C)C=C2)c2ccc(N(C)C)cc2)cc1`, the result was inactive.

Regarding `CCCCOC(=O)c1ccc(O)cc1`, the outcome was inactive.

With `O=C(Nc1ccc(Cl)cc1)Nc1ccc(Cl)c(Cl)c1`, the outcome was inactive.

Consider `CCCCCCCCCC(=O)O`, for which the result was inactive.

Take `NCc1cccc(C2CCN(C(=O)c3ccc(C#Cc4ccccc4F)o3)CC2)c1`: the AC50 is 50 µM (active).

Take `OCCO`: the outcome was inactive.

Turning to `Cc1ccc(C(C)C)cc1`, the outcome was inactive.

Turning to `Cc1occc1C(=O)Nc1ccc(C(=O)N2CCC(F)(F)/C(=C\C(=O)N3CCC(N4CCCCC4)CC3)c3ccccc32)cc1`, the result was inactive.

Consider `Cc1cc(F)ccc1-c1cc(N2CC[C@@H](O)[C@H]2CO)ncc1N(C)C(=O)C(C)(C)c1cc(C(F)(F)F)cc(C(F)(F)F)c1`, for which the AC50 was 60.4 µM (active).

Consider `NC(=O)c1nc(-c2cccc(-c3cc(F)ccc3OCC(F)(F)C(F)(F)F)c2)n[nH]1`, for which the AC50 is 12.7 µM (active).

`Cc1c2ccccc2c(C)c2c1ccc1ccccc12`: the result was inactive.

For `O=c1c(-c2ccc(O)cc2)coc2cc(O)cc(O)c12`, the result was inactive.

On to `COc1cc(C(=O)NC2CCN(C)CC2)ccc1Nc1ncc2c(n1)N(C1CCCC1)CC(F)(F)C(=O)N2C`, for which the result was inactive.

With `O=C(O)c1ccccc1C(=O)OCc1ccccc1`, the outcome was inactive.

Turning to `CCCCCCCCN(C)CCCCCCCC`, the result was inactive.

As to `COCC(C)OCC(C)OCC(C)O` (stereo unspecified), the result was inactive.

As for `O=C(O)Cn1c(=O)n(Cc2ccc(Br)cc2F)c(=O)c2ccc(Cl)cc21`, the outcome was inactive.

Take `CCCC(=O)OCCC(C)C`: the outcome was inactive.

In the case of `Oc1ccc2ccccc2c1`, the outcome was inactive.
